Assay results taken from PubChem BioAssay (NCI).
Compounds without any hit were thinned out: in the full panel of roughly 83,000, 20% have a hit.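 Method: cells in 96-well plates; compound added at one concentration; 48 h incubation; percent growth measured; values under 10 scored active.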 Activity calls are given as the source filed them.

system: KM12 colon; test: NCI-60 one-dose screen, 48 h (100 = growth as untreated, 0 = no growth, -100 = all killed); details: 10 µM unless noted

| SMILES | growth |
| --- | --- |
| COc1ccc2oc3c4[nH]c5ccccc5c4c4c(c3c2c1)C(=O)N(O)C4=O | 101% (inactive) |
| O=S(=O)(NCCCNc1nccc(-n2cnc3ccccc32)n1)c1ccc(F)cc1 | 48.9% (inactive) |
| CCNC(=O)Oc1ccc(/C(=C(/C)c2ccc(Cl)cc2)c2ccc(OCCN(C)C)cc2)cc1 | 89.8% (inactive) |
| Oc1ccc(CSc2nnc(-c3ccc(Oc4ccccc4)cc3)n2-c2ccccc2)c2cccnc12 | 17.7% (inactive) |
| Fc1ccc(-c2cc3nc(C(Cl)Cl)nc(-c4cccs4)n3n2)cc1 | -30.5% (active) |
| Fc1ccccc1/C=C(/C1=NCCN1)n1cnc2ccccc21 | 96.5% (inactive) |
| COc1ccc2c(c1)c(-c1nn3c(=O)cc(-c4ccccc4)nc3s1)cn2C | 44.7% (inactive) |
| O=C1c2cc(Br)ccc2-n2c1nc1cc(Br)ccc1c2=O | 77.5% (inactive) |
| CCOC(=O)C1=C(C)Nc2nnc(Nc3ccccc3)n2C1c1ccccc1 (stereo not drawn) | 94.7% (inactive) |
| CCc1ccc(NC(=O)N[C@@H](Cc2cccc(C)c2)C(=O)N[C@@H]2C(=O)N3CCC[C@H]3C(=O)N3CCCC[C@H]3C(=O)N[C@@H](CO)C(=O)N3C[C@H](C)C[C@H]3C(=O)O[C@H]2C)c(F)c1 | 37.6% (inactive) |
| COc1ccc(-c2cc(-c3cccc4ccccc34)n3c(n2)nc2ccccc23)cc1OC | 68.1% (inactive) |
| COc1cc2oc(-c3cccc(NC(=O)c4cc(NC(=O)[C@H](C)N)ccc4Cl)c3)cc(=O)c2c(OC)c1OC | 96.3% (inactive) |
| CC(=O)c1ccc(NC(=O)COc2ccc(C3SCC(=O)N3c3ccc(Br)cc3)cc2)cc1 (stereo not drawn) | 98.2% (inactive) |
| O=C(O)CNS(=O)(=O)c1ccc(Oc2ccc(S(=O)(=O)NCC(=O)O)cc2)cc1 | 98.4% (inactive) |
| C/C(=C(/C)C1CC1CCN(C(=O)c1ccc([N+](=O)[O-])cc1)S(=O)(=O)c1ccc(C)cc1)C1CCCCC1 (stereo not drawn) | 89.6% (inactive) |
| COCCOc1ccc(-c2csc(NC(=O)CN3CCN(CCO)CC3)n2)cc1NS(=O)(=O)c1cccc2c(N(C)C)cccc12 | 97.4% (inactive) |
| CCN1C/C(=N\S(=O)(=O)c2ccccc2)N(CC)C1=S | 103% (inactive) |
| Cc1ccc(C2CC(c3ccc(Nc4nc(NCCO)nc(Nc5ccc(Cl)cc5)n4)cc3)=Nc3c(N)nc(N)nc3N2)cc1 (stereo not drawn) | -88% (active) |
| CSc1nccc(-c2c(-c3ccc(F)c(OCc4ccc(F)cc4)c3)nc3sccn23)n1 | 80.1% (inactive) |

| SMILES | growth |
| --- | --- |
| Clc1ccccc1/C=C/c1nn2c(-c3ccncc3)nnc2s1 | 110% (inactive) |
| O=S(=O)(Nc1ccc(-n2cnc3cc(-c4ccc(O)cc4)ccc32)cc1)C1CC1 | 68.7% (inactive) |
| COc1cc2c3c(n(CCCNC4CCCCC4)c(=O)c2cc1OC)-c1cc2c(cc1C3=O)OCO2 | 57.4% (inactive) |
| CCOc1ccc2nc(NC(=O)Nc3ccccc3C)sc2c1 | 40.7% (inactive) |
| CS(=O)(=O)c1ccc(-c2nn(-c3ccccc3)cc2/C=N/NC(=O)c2ccncc2)cc1 | 90.7% (inactive) |
| Oc1ccc(CSc2nnc(-c3ccccc3)n2-c2ccccc2)c2cccnc12 | 14.1% (inactive) |
| O=C(c1ccc(O)cc1)[C@@H]1[C@@H]2CCCN2[C@@]2(C(=O)N(C(=O)c3ccc(F)cc3)c3ccccc32)[C@H]1c1ccc(F)cc1 | 100% (inactive) |
| CNC(=O)c1c(NC(=O)c2ccc(F)cc2F)sc2c1CCC(=O)C2 | 9.65% (active) |
| Nc1n[nH]c2cccc(C#Cc3cccc(NC(=O)c4cccc(OC(F)(F)F)c4)c3)c12 | 58% (inactive) |
| Cc1cn(-c2cc(NC(=O)c3cncc(C#Cc4cnc5ccc(OCCCS(C)(=O)=O)nn45)c3)cc(C(F)(F)F)c2)cn1 | -17.8% (active) |
| COc1c([C@@H](CC(C)C)OC(C)=O)ccc2c1C(=O)OCc1cc(C)cc(O)c1O2 | 30.7% (inactive) |
| COc1cc(C(=O)C[n+]2ccc3ccccc3c2)cc(OC)c1OC | 96.1% (inactive) |
| COc1ccc(CCN2C(=O)CSC2=S)cc1OC | 16.6% (inactive) |
| C/C(=N\NC(=O)CSc1nc2sc3c(c2c(=O)n1-c1ccccc1)CCC(C)C3)c1ccc(Cl)cc1 (stereo not drawn) | 25.1% (inactive) |
| Cn1nc(Nc2ccccc2)c(C(=O)NN)c1N | 99.4% (inactive) |
| N/C(=N\c1nc2c(Cl)cccc2s1)C(Cl)(Cl)Cl | 41.5% (inactive) |
| COc1cc(O)c2c(c1)/C=C/C[C@H](O)[C@H](O)C(=O)/C=C\C[C@H](C)OC2=O | 19.1% (inactive) |
| CCCCCCNC(=O)Oc1ccc(/C(=C(/C)c2ccccc2)c2ccc(OCCN(C)C)cc2)cc1 | 66.2% (inactive) |
| CS(=O)c1nccc(-c2c(-c3ccc(F)c(OCc4ccc(F)cc4)c3)nc3sccn23)n1 (stereo not drawn) | 54.5% (inactive) |
